Measured values published in PubChem BioAssay (NCATS).
Records with an inconclusive call do not appear. Calls of active or inactive are those of the source. Calls follow the shape of the dose curve; as a rule, active = well fitted inhibition curve with a large enough effect; inconclusive = small, poorly fitted or top-dose-only effect; inactive = flat fitted curve, though single readings scatter.

system: CP185; assay: qHTS profiling for inhibitors of Plasmodium falciparum proliferation (AID 504749); also: nearly all actives have a fitted effect of over 60% in size;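 as to activity, negative = inhibition: 0% = DMSO vehicle and full inhibition = artemisinin control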; details: P. falciparum in erythrocytes, SYBR Green DNA, 72 h; series mostly up to 28.7 µM; activity, negative = inhibition: at the top concentration
Outline: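 Fluorescence of SYBR Green-bound parasite DNA, read at 485/535 nm, served as the growth measure. Infected erythrocytes were cultured with compound 72 h; artemisinin (0.29 uM) and DMSO wells defined the normalization range.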
Potency is read from the fitted curve at half-maximal effect.

Compound	activity, negative = inhibition	Potency
CCCCCCCCCCCCCCCCOP(=O)([O-])OCC[N+](C)(C)C	0.682% (inactive)	–
O=C1OC(c2ccc(O)cc2)(c2ccc(O)cc2)c2ccccc21	8.49% (inactive)	–
Oc1ccc(Cl)cc1Sc1cc(Cl)ccc1O	0.962% (inactive)	–
CN(C(=O)CN(CCO)CC(=O)N(C)C(C)(C)Cc1ccccc1)C(C)(C)Cc1ccccc1	-14.8% [at 12.8 µM] (inactive)	–
c1ccc(OCc2ccc(CCCN3CCOCC3)cc2)cc1	-17.6% (inactive)	–
NC(CS)C(=O)O (stereo not given)	-29.8% (inactive)	–
N[C@H](Cc1c[nH]c2ccccc12)C(=O)O	0.636% (inactive)	–
c1ccc(-c2ccc(C(c3ccccc3)n3ccnc3)cc2)cc1 (stereo not given)	–	10 µM (active)
CN1CCN(CCCN2c3ccccc3Sc3ccc(S(=O)(=O)N(C)C)cc32)CC1	-0.857% [at 12.8 µM] (inactive)	–
CCOC(=O)COc1ccc2c(C)c(CCN(CC)CC)c(=O)oc2c1Cl	-26.9% (inactive)	–
CCN1CCCC1=O	4.6% (inactive)	–
Cc1cccc(C)c1NC(=O)CN1CCN(CCCC(c2ccc(F)cc2)c2ccc(F)cc2)CC1	-16.4% [at 12.8 µM] (inactive)	–
Cc1ccc(C(=O)C(C)CN2CCCCC2)cc1 (stereo not given)	2.55% (inactive)	–
CCN1CCC[C@H]1CNC(=O)c1c(OC)ccc(Br)c1OC	-24.5% (inactive)	–
Cc1ccc(O)c2ncccc12	-18.8% (inactive)	–
